Hit rate of the full screen: of about 360,000 compounds, about 780 (0.22%) were called active. The sample holds actives, similar compounds and a random draw of the others, so the mix is not that of the screen. Unmarked numbers belong to inactive results. Rule as the data show it: active = inhibition above about 8.5% (passing the limit was not always enough); inconclusive = no clear call, values can overlap the other calls.
Each compound was assayed on Mycobacterium tuberculosis FadD28 fatty-acid-AMP ligase (assay: inhibitors of FadD28 bisubstrate probe binding, primary screen, biochemical, fluorescence polarization, single point (AID 588549)). Conditions: at 12.5 µM, hits give high values.

Going from `C=CCn1c(SCc2cc(C(=O)OC)c(C)o2)nnc1-c1ccncc1` to `CCC(=O)Nc1cccc(NC(=O)CSc2nnc(-c3ccc(NS(C)(=O)=O)cc3)n2C)c1`, the inhibition rises from -3.43% to 1.19%.

First: Cc1ccc(C(c2sc3nc(C)nn3c2O)N2CCN(c3ccc(F)cc3)CC2)cc1 (stereo unspecified)
Second: CC(=O)c1c(N2CCN(c3ccc(F)cc3)CC2)nc(=S)n(-c2ccccc2)c1C
The inhibition of the first is lower: -3.79% for the first, -1.67% for the second.

Going from `O=C(C1Cc2ccccc2CN1C(=O)c1ccco1)N1CCN(c2ccccc2)CC1` (stereo unspecified) to `O=C(CSc1nc2ccccc2o1)N1CCN(c2ccc(Cl)cc2)CC1`, the inhibition rises from -0.0045% to 1.06%.

Compared with `C[C@H]1CN([C@@H](C)CO)C(=O)c2cc(C3=CCCCC3)cnc2O[C@@H]1CN(C)C(=O)Cc1ccccc1`, `CCOCN(C(=O)Cn1c(C(C)O)nc2ccccc21)c1c(C)cccc1CC` (stereo unspecified) is lower in inhibition: -1.03% for the first, -5.11% for the second.

First: Cc1nn(Cc2ccccc2)c(C)c1C(=O)N1CCN(CC(=O)Nc2ccccc2Cl)CC1
Second: Cc1cccc(CN2CCN(C3CN(Cc4ccccc4)S(=O)(=O)C3)CC2)c1 (stereo unspecified)
The inhibition of the first is lower: -3.56% for the first, -1.16% for the second.

Compared with `COCCCn1c(-c2cccs2)nc2nc3ccccc3nc21`, `CCc1nc2c(OCCOc3ccccc3)cccn2c1N(C)C(=O)c1cccs1` is lower in inhibition: -0.0615% for the first, -4.76% for the second.

Going from `COCCN1Cc2cccc(C(=O)Nc3ccccc3OC)c2C1=O` to `COCCN(C(=O)c1ccccc1F)c1c(N)n(Cc2ccccc2)c(=O)[nH]c1=O`, the inhibition rises from -3.48% to -1.47%.

Compared with `CCN(CC(=O)NCc1ccc(F)cc1)S(=O)(=O)c1ccc(Cl)s1`, `CCN(CC)S(=O)(=O)c1ccc(N2CC(C(=O)NCc3cccnc3)CC2=O)cc1` (stereo unspecified) is higher in inhibition: -3.08% for the first, -2.96% for the second.

Compared with `C=CC(=O)OCCOCCOCCOCCOC(=O)C=C`, `COC(=O)CCCCC1=CCC2C(=O)C=C(O)C2C1` (stereo unspecified) is higher in inhibition: -2.6% for the first, -1.93% for the second.

Compared with `COc1cc(CNCc2ccc(OC)c3ccccc23)cc(OC)c1OC`, `COc1cc(OC)cc(C(=O)NC2CCN(C(=O)N3c4ccccc4Sc4ccccc43)CC2)c1` is lower in inhibition: -0.377% for the first, -5.05% for the second.

Going from `COC(=O)C1(C)CC1(c1ccccc1)c1ccccc1` (stereo unspecified) to `O=S(=O)(NCC1OCCc2ccccc21)c1ccccc1` (stereo unspecified), the inhibition rises from -0.161% to -0.133%.

Compared with `O=C1c2ccccc2C2=Nc3ccccc3SC(c3ccccc3F)C12` (stereo unspecified), `CN(C)c1ccc(Nc2c3c4c(cccc4n(C)c2=O)C(=O)c2ccccc2-3)cc1` is higher in inhibition: -4.89% for the first, -0.49% for the second.

Going from `COC(=O)C1CC2=C(CC(C)(C)CC2=O)N(c2ccccc2)C1=O` (stereo unspecified) to `CN1C(=O)CC(c2ccccc2)C1=O` (stereo unspecified), the inhibition falls from 1.35% to -1.61%.

Compared with `Cc1ccc(N(Cc2ccc(C(=O)Nc3ccccc3C(=O)NCc3ccco3)cc2)S(C)(=O)=O)cc1C`, `O=C(Cc1ccc([N+](=O)[O-])cc1)NCCS(=O)(=O)N1CCN(c2ccccc2)CC1` is higher in inhibition: -1.65% for the first, -0.717% for the second.

Going from `CC/C(=N\NC(=O)c1ccccc1Cl)c1ccc(Br)s1` to `CCOC(=O)c1ccccc1N1C(=O)C2Sc3[nH]c(=O)sc3C(/C=C/c3ccccc3)C2C1=O` (stereo unspecified), the inhibition rises from -2.73% to 0.286%.

Going from `Cc1ccc(C)c2c1cc(C)c1nnc(SCC(=O)Nc3cccc(C(=O)O)c3)n12` to `CCn1nnc2cc(C(=O)Nc3ccc(C(=O)OC(C)C)cc3)ccc21`, the inhibition falls from -2.19% to -3.75%.

Compared with `NNC(=O)COc1ccc(C2SCCS2)cc1`, `COc1ccc(SCc2noc(C(=O)NCC3CCCO3)c2C(=O)O)cc1` (stereo unspecified) is higher in inhibition: -1.11% for the first, 0.0895% for the second.

First: CCN1CC(CN(C)Cc2nc(-c3ccc(Cl)cc3)no2)CC1=O (stereo unspecified)
Second: COC(=O)C1CCN(C(=O)c2ccc3oc(Cc4ccc(Cl)cc4)nc3c2)CC1
The inhibition of the first is higher: -0.366% for the first, -0.812% for the second.

Going from `CC1CCCCC1NC(=O)c1cc(=O)[nH]c2ccccc12` (stereo unspecified) to `CC1CCN(c2ccc(C(=O)Nc3nnc(C4CC4)s3)cc2[N+](=O)[O-])CC1`, the inhibition falls from -0.133% to -1.32%.

First: COc1ccc(OC)c(C(=O)c2coc3ccc(O)c(CN4CCOCC4)c23)c1
Second: COC(=O)c1cc(Oc2ccc(S(=O)(=O)N3CCOCC3)cc2[N+](=O)[O-])cc(C(=O)OC)c1
The inhibition of the first is lower: -2.66% for the first, 0.28% for the second.

Compared with `CC(C)C(NC(=O)c1c(F)cccc1F)C(=O)NNC(=O)c1ccccc1` (stereo unspecified), `O=C(Cn1c2[n+](c3ccc(C(F)(F)F)cc31)CCCCC2)Nc1c(F)cccc1F` is higher in inhibition: -3.91% for the first, 4.18% for the second.

Going from `CCC(C)N1C(=O)S/C(=C/c2ccc(Sc3nc4ccccc4[nH]3)o2)C1=O` (stereo unspecified) to `O=C(Cn1nnc(-c2ccccc2)n1)N/N=C/c1ccc(-c2ccc(Cl)cc2)o1`, the inhibition falls from -0.197% to -1.53%.

First: COc1c(C)cc(C(=O)C2CCCN(S(=O)(=O)c3c(C)noc3C)C2)cc1C (stereo unspecified)
Second: CCCNC(=O)c1cc(C2CCCCN2C(=O)OC)on1 (stereo unspecified)
The inhibition of the first is lower: -0.846% for the first, -0.481% for the second.

Going from `Cc1cc(OCCCC(=O)Nc2cc(S(=O)(=O)N3CCOCC3)ccc2N2CCOCC2)ccc1Cl` to `CC(=O)N1CCN(S(=O)(=O)c2ccc(C)c([N+](=O)[O-])c2)C1C(C)C` (stereo unspecified), the inhibition falls from 0.172% to -3.8%.

First: Cn1c(=O)cc(SCC(=O)N2CCCC2)c2cc(Cl)ccc21
Second: CCc1nc2ccc(C(=O)NC3CCN(Cc4ccccc4)CC3)cn2c1N(CC)CCOC
The inhibition of the first is lower: -4.85% for the first, -4.48% for the second.

Going from `CC(C)Cc1nn2c(=O)cc(O)nc2s1` to `O=C(CN1C(=O)NC2(CCCC2)C1=O)NCC1CCCO1` (stereo unspecified), the inhibition falls from 0.338% to -1.47%.

With `CC/C(=N\NC(=O)c1ccccc1O)c1c(O)n(Cc2ccccc2)c(=O)[nH]c1=O` the inhibition was 17.8% (active).
In the case of `Oc1c(Cl)cc(Cl)c(Cl)c1Cc1c(O)c(Cl)cc(Cl)c1Cl`, the inhibition is reported as 65.8% (active).
`O=C(O)C(c1ccccc1)N1C(=O)/C(=C\c2ccc(-c3cccc(Cl)c3)o2)SC1=S` (stereo unspecified) was tested, and the inhibition was 13% (active).
In the case of `O=[N+]([O-])c1cc(Cl)cc(/C=N/NC(=S)Nc2cc(S(=O)(=O)N3CCOCC3)ccc2Cl)c1O`, the inhibition is reported as 22.5% (active).
